10 compounds from publication PMC5540273 (PLoS ONE, 2017) can be followed below.

Assay [1] deals with LCK. As to conditions: concentration: 1 μM, replicates: in singlicate; n = 1.
The subject of assay [2] is LIMK1. As to conditions: concentration: 1 μM, replicates: in singlicate; n = 1.
Assay [3] concerns LIMK2. As to conditions: concentration: 1 μM, replicates: in singlicate; n = 1.
Assay [4] deals with T1, LKB1.
T1 construct: gene STK11
As to conditions: concentration: 1 μM, replicates: in singlicate; n = 1.

In assay [5] the test system is T2, LOK.
T2 construct: gene STK10
As to conditions: concentration: 1 μM, replicates: in singlicate; n = 1.

For assay [6], the system named is LRRK2. The note with it: n = 1.
Assay [7] has as its system LTK. The note with it: concentration: 1 μM, replicates: in singlicate; n = 1.
Assay [8] deals with LYN. The note with it: concentration: 1 μM, replicates: in singlicate; n = 1.
Assay [9] relates to T3, LZK.
T3 construct: gene MAP3K13
As to conditions: concentration: 1 μM, replicates: in singlicate; n = 1.

Assay [10] has as its system MAK. The note with it: concentration: 1 μM, replicates: in singlicate; n = 1.
Assay [11] deals with MAP3K15. As to conditions: concentration: 1 μM, replicates: in singlicate; n = 1.
Assay [12] has as its system MAP3K1. The note with it: concentration: 1 μM, replicates: in singlicate; n = 1.
Assay [13] has as its system MAP3K2. The note with it: concentration: 1 μM, replicates: in singlicate; n = 1.
The test system of assay [14] is MAP3K3. As to conditions: concentration: 1 μM, replicates: in singlicate; n = 1.
For assay [15], the system named is MAP3K4. As to conditions: concentration: 1 μM, replicates: in singlicate; n = 1.
Assay [16] concerns MAP4K2. As to conditions: concentration: 1 μM, replicates: in singlicate; n = 1.
Assay [17] has as its system MAP4K3. The note with it: concentration: 1 μM, replicates: in singlicate; n = 1.
Assay [18] has as its system MAP4K4. As to conditions: concentration: 1 μM, replicates: in singlicate; n = 1.
Assay [19] relates to MAP4K5. The note with it: concentration: 1 μM, replicates: in singlicate; n = 1.
In assay [20] the test system is MAPKAPK2. The note with it: concentration: 1 μM, replicates: in singlicate; n = 1.
Setting [21] is: concentration: 1 μM, replicates: in singlicate.

Where two headings read alike, the source gives them in different places.
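Note: KINOMEscan kinase panel screen.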

For the compound `N#Cc1cnc2cc(-c3cnc(CNCCN4CCOCC4)s3)ccc2c1Nc1ccc(Oc2ccccc2)cc1` [GW664114], the “%Inh” value was 99.7% in assay [1]; 6% in assay [2]; 0% in assay [3]; 0% in assay [4]; 88% in assay [5]; 0% in [6] (setting [21]). The “%Inh” value was found to be 0% in assay [7]; 90% in [8]; 76% in assay [9]; 28% in assay [10]; 0% in assay [11]; 19% in [12]. The “%Inh” value is 65% in assay [13]; 86% in assay [14]; 99.2% in assay [15]; 71% in assay [16]; 98.9% in [17]; 98.1% in [18]. Also, the “%Inh” value in [19] was 99.6%; in [20], 14%.

Consider `O=C1NC(=O)C(c2ccccc2Cl)=C1Nc1cccc(Cl)c1` [SB-342409], for which the “%Inh” value was found to be 1% in [1]; 20% in assay [2]; 89% in [3]; 0% in assay [4]; 5% in assay [5]; 2% in assay [6] (setting [21]). The “%Inh” value in assay [7] was 0%; in assay [8] it was 0%; in assay [9], 0%; in assay [10], 12%; in [11], 0%; in assay [12], 10%. The “%Inh” value in assay [13] was found to be 1%; in assay [14], 3%; in [15], 3%; in assay [16] it was 0%; in [17], 5%; in [18] it was 0%. Further, the “%Inh” value in [19] is on record as 0%; in [20], 37%.

As to `O=C(Nc1n[nH]c2cc(-c3cccs3)ccc12)C1CC1` [SB-731284], the “%Inh” value in [1] turned out to be 0%; in assay [2] it was 6%; in [3], 0%; in assay [4], 10%; in [5], 17%; in [6] (setting [21]) it was 0%. Moreover, the “%Inh” value in assay [7] is reported as 0%; in assay [8], 0%; in assay [9] it was 0%; in assay [10], 0%; in [11], 57%; in [12], 52%. In addition, the “%Inh” value in [13] was determined as 34%; in assay [14] it was 44%; in assay [15], 0%; in [16], 9%; in assay [17], 0%; in [18], 13%. Moreover, the “%Inh” value in assay [19] and in assay [20] was 0% each time.

Turning to `CN(C)c1ncnc2nc[nH]c12` [SKF-31736], the “%Inh” value in [1] is given as 0%; in assay [2], 0%; in assay [3], 0%; in assay [4] it was 0%; in [5], 2%; in [6] (1 µM) it was 0%. In addition, the “%Inh” value came to 0% in assay [7]; 0% in assay [8]; 8% in assay [9]; 0% in [10]; 37% in [11]; 11% in [12]. The “%Inh” value in assay [13] is 16%; in assay [14], 0%; in assay [15], 0%; in assay [16] it was 0%; in [17] it was 0%; in assay [18], 0%. Moreover, the “%Inh” value in assay [19] and in assay [20] was 0% throughout.

`Fc1cc(Cl)ccc1Nc1ccnc2cc(-c3ccc(CN4CCOCC4)o3)ccc12` [GW560109]: the “%Inh” value turned out to be 97% in assay [1]; 0% in [2]; 0% in [3]; 0% in [4]; 62% in [5]; 70% in assay [6] (setting [21]). In addition, the “%Inh” value in [7] stood at 57%; in assay [8], 76%; in assay [9], 0%; in assay [10], 7%; in assay [11], 23%; in [12] it was 38%. Also, the “%Inh” value in assay [13] is on record as 0%; in assay [14], 0%; in assay [15], 0%; in assay [16], 0%; in [17], 72%; in [18], 25%. In addition, the “%Inh” value is recorded as 11% in assay [19] and 7% in assay [20].

Turning to `COc1ccc(NC(=O)c2ccoc2)cc1-c1ccc(C(=O)NCC2CC2)cc1` [GW810437], the “%Inh” value in [1] was 0%; in [2], 2%; in [3], 0%; in assay [4], 52%; in assay [5], 28%; in [6] (setting [21]) it was 20%. The “%Inh” value amounted to 16% in assay [7]; 0% in [8]; 19% in [9]; 13% in assay [10]; 4% in assay [11]; 13% in assay [12]. In addition, the “%Inh” value in [13] is listed as 9%; in [14], 0%; in [15], 6%; in assay [16], 10%; in assay [17], 0%; in assay [18], 0%. Moreover, the “%Inh” value in assay [19] was 7%; in [20], 0%.

With `CN(c1ccc(NC(=O)Nc2cccc(Cl)c2)cc1)c1ccnc(N)n1.Cl` [GW830707], the “%Inh” value in [1] worked out at 7%; in assay [2], 0%; in assay [3] it was 0%; in assay [4], 20%; in [5] it was 97.8%; in assay [6] (setting [21]), 66%. The “%Inh” value in assay [7] turned out to be 12%; in assay [8], 0%; in assay [9], 0%; in assay [10] it was 11%; in assay [11], 0%; in [12], 0%. In addition, the “%Inh” value in [13] turned out to be 0%; in assay [14], 23%; in [15], 0%; in assay [16], 10%; in [17], 0%; in [18], 0%. Moreover, the results for the “%Inh” value in assay [19] and in [20] were 16% and 0%, respectively.

Take `CN1CCN(Cc2ccc(NC(=O)Nc3ccc(N(C)c4ccnc(Nc5ccc(CS(C)(=O)=O)cc5)n4)cc3)cc2)CC1.Cl` [GW827654]: the “%Inh” value in assay [1] was determined as 82%; in [2], 27%; in [3] it was 31%; in [4], 17%; in assay [5], 99.9%; in [6] (setting [21]), 0%. In addition, the “%Inh” value in assay [7] turned out to be 46%; in [8], 70%; in assay [9], 42%; in assay [10], 34%; in [11] it was 100%; in [12] it was 37%. Moreover, the “%Inh” value turned out to be 59% in assay [13]; 61% in [14]; 96% in assay [15]; 67% in assay [16]; 95.5% in assay [17]; 95.8% in assay [18]. For the same compound, the “%Inh” value in assay [19] was found to be 82%; in assay [20], 0%.

`Cl.N#CCc1ccc(Nc2nccc(Nc3ccc(Oc4ccccc4)cc3)n2)cc1` [GW639905]: the “%Inh” value in assay [1] was determined as 90.6%; in assay [2], 25%; in assay [3] it was 11%; in assay [4], 0%; in assay [5] it was 0%; in [6] (setting [21]), 58%. Further, the “%Inh” value in assay [7] worked out at 42%; in assay [8], 62%; in assay [9] it was 0%; in assay [10], 20%; in assay [11], 21%; in assay [12] it was 11%. For the same compound, the “%Inh” value is recorded as 0% in assay [13]; 0% in assay [14]; 10% in [15]; 0% in assay [16]; 0% in [17]; 99.1% in assay [18]. Further, the entries for the “%Inh” value in [19] and in assay [20] were 100% and 0%, respectively.

For `CC(C)(C)c1ccc(C(=O)Nc2cn3cc(-n4ccnc4)ccc3n2)cc1`, the “%Inh” value in assay [1] amounted to 0%; in assay [2], 0%; in [3], 10%; in assay [4], 0%; in assay [5], 0%; in [6] (setting [21]) it was 12%. Also, the “%Inh” value in assay [7] is given as 0%; in assay [8], 10%; in assay [9], 0%; in assay [10] it was 18%; in assay [11] it was 68%; in assay [12] it was 12%. Also, the “%Inh” value is reported as 17% in assay [13]; 0% in assay [14]; 15% in [15]; 30% in assay [16]; 0% in assay [17]; 6% in [18]. The “%Inh” value in assay [19] and in assay [20] was 0% in each case.
